Each structure is given as a SMILES string. The panel holds about 79,000 compounds, 15% with a hit somewhere; the sample as a whole holds those more often. Values without a mark were called inactive. Calls of active or inactive are those of the source. Rule as the data show it: active = growth inhibition above about 70%; inactive = the rest.

The nature of test [1]: NCI Yeast Anticancer Drug Screen. Data for the rad50 strain (AID 155).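 Also: 0% = growth of vehicle-only cultures of the same strain.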 Conditions: S. cerevisiae rad50 strain growth inhibition; at 50.0 µM; active compounds read high. The gist of the method: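 A DNA repair-deficient yeast mutant serves as the test organism; compound-induced growth inhibition is calculated against vehicle-treated cells.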
The nature of test [2]: NCI Yeast Anticancer Drug Screen. Data for the mec2-1 strain (AID 157). The conditions noted are these: S. cerevisiae mec2-1 strain, at 50.0 µM, active compounds read high. The gist of the method:
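Mutant yeast (mec2-1) grown with compound; growth inhibition relative to vehicle control reported.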

The nature of test [3]: NCI Yeast Anticancer Drug Screen. Data for the sgs1 mgt1 strain (AID 161).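 Also: 0% = growth of cultures given vehicle only.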 Conditions: S. cerevisiae sgs1 mgt1 strain, at 50.0 µM, active compounds read high. The gist of the method: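 Growth of a repair-deficient yeast mutant was monitored after compound treatment and expressed as inhibition relative to vehicle-treated cultures.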
Test [4] is described as follows: NCI Yeast Anticancer Drug Screen. Data for the cln2 rad14 strain (AID 165).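 Also: 0% = growth equal to vehicle treated cultures.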 The conditions noted are these: S. cerevisiae cln2 rad14 strain, at 50.0 µM, active compounds read high. The gist of the method:
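Readout is yeast growth inhibition versus vehicle-treated controls, using a strain with cln2 and rad14 alterations exposed to compound.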

The nature of test [5]: NCI Yeast Anticancer Drug Screen. Data for the bub3 strain (AID 167). The conditions noted are these: S. cerevisiae bub3 mutant strain, at 50.0 µM, active compounds read high. The gist of the method:
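Inhibition values come from growth of compound-treated mutant yeast normalised to vehicle-treated controls.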

Test [6] can be described thus: NCI Yeast Anticancer Drug Screen. Data for the mlh1 rad18 strain (AID 175). The conditions noted are these: S. cerevisiae mlh1 rad18 strain growth inhibition; at 50.0 µM; active compounds read high. The gist of the method:
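Genetically defined yeast (DNA repair-deficient) exposed to compounds; growth inhibition determined relative to vehicle.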

Consider `COc1ccc(NC(=O)CCc2cc(C(C)(C)C)n[nH]2)cc1`, for which the growth inhibition was -22.1% in test [1]; -15.8% in test [2]; -3.8% in test [3]; 12.6% in test [4]; -16.7% in test [5]; -8.5% in test [6].
As for `Cc1ccc(NC(=O)OC/C=C/c2ccccc2)cc1NC(=O)OC/C=C/c1ccccc1`, the growth inhibition was 17.9% in test [1]; 3.05% in test [2]; 9.05% in test [3]; 6.35% in test [4]; -8.35% in test [5]; 24.1% in test [6].
For the compound `CC(=O)c1ccc(N=C2c3ccccc3CN2c2ccc(C(C)=O)cc2)cc1`, the growth inhibition in test [1] is 11.8%; in test [2], -13.6%; in test [3], -6.75%; in test [4], -10.6%; in test [5], -5.25%; in test [6], 4.5%.
As to `O=C(O)C1CCC(=O)N1Cc1csc(-c2ccccc2)n1` (stereo unspecified), the growth inhibition was -23.8% in test [1]; -19.6% in test [2]; -1.45% in test [3]; -19.6% in test [4]; -7.15% in test [5]; 2.7% in test [6].
`CC(Oc1cc2oc(=O)cc(-c3ccccc3)c2cc1Cl)C(=O)O` (stereo unspecified): the growth inhibition in test [1] was -13.6%; in test [2] it was 9.45%; in test [3], 7.05%; in test [4] it was 14.7%; in test [5] it was -9.35%; in test [6], -7.1%.
As to `CC1(C)OCC(C2OC3OC(C)(C)OC3/C2=N/NC(=O)c2cc3cc(OCc4ccccc4)ccc3[nH]2)O1` (stereo unspecified), the growth inhibition in test [1] is 82.5% (active); in test [2], 90.8% (active); in test [3], 39.6%; in test [4], 92.2% (active); in test [5], 84.3% (active); in test [6] it was 86% (active).
Turning to `CCOc1ccccc1C(=O)OCCCc1ccccc1`, the growth inhibition was -1% in test [1]; 9.15% in test [2]; 7.1% in test [3]; -2.25% in test [4]; 25.2% in test [5]; 15.4% in test [6].
Take `NC(=O)c1nnc2c(F)cccc2c1N`: the growth inhibition in test [1] is -39.2%; in test [2], -29.4%; in test [3], -15.3%; in test [4], -0.8%; in test [5] it was -27.2%; in test [6], -24.6%.
In the case of `FC(F)(F)C1(C(F)(F)F)OI2(Br)(OC(C(F)(F)F)(C(F)(F)F)c3ccccc32)c2ccccc21`, the growth inhibition in test [1] is -6.05%; in test [2] it was -0.25%; in test [3], -11.2%; in test [4] it was 21.2%; in test [5], -5.3%; in test [6], 27.1%.
With `Cn1c(=O)c2[nH]c(CCCc3ccc([N+](=O)[O-])cc3)nc2n(C)c1=O`, the growth inhibition in test [1] is -2.45%; in test [2], -5.5%; in test [3], -27.5%; in test [4] it was -26.9%; in test [5] it was -40.5%; in test [6] it was 4.75%.
With `CCCCCC(=O)OCCOC`, the growth inhibition is -3.4% in test [1]; -15.2% in test [2]; -8.45% in test [3]; -46% in test [4]; -38.1% in test [5]; -13.7% in test [6].
As for `CCCCOC(OCCCC)C(OCCCC)OCCCC`, the growth inhibition in test [1] was 18.9%; in test [2], 8.2%; in test [3], 19.8%; in test [4] it was -0.4%; in test [5], 16.4%; in test [6], 38%.
Turning to `O=C(O)/C=C/C(=O)Nc1ccc2c(c1)-c1ccccc1C2=O`, the growth inhibition in test [1] is 15.9%; in test [2], 14.4%; in test [3], 17.9%; in test [4], 5.25%; in test [5], 5.15%; in test [6], 16.6%.
On to `COC(=O)C1=C(C)N(NC(=O)c2ccccc2)C(C)(O)C12CCOC2=O` (stereo unspecified), for which the growth inhibition in test [1] is 1.25%; in test [2], -8.35%; in test [3] it was 5.85%; in test [4], -53%; in test [5] it was -9.65%; in test [6] it was -5.15%.
Consider `Cc1cc(NC(=O)NC(=O)c2ccccc2NC(=O)CN(C)C)ccc1Oc1ncc(Br)cn1`, for which the growth inhibition is -10.3% in test [1]; -28.9% in test [2]; 0.5% in test [3]; -6.2% in test [4]; -21% in test [5]; -26.7% in test [6].
Take `CC(=O)Nc1ccc(Br)cc1C`: the growth inhibition is 25.1% in test [1]; 1.95% in test [2]; 2.25% in test [3]; -10.9% in test [4]; -2.4% in test [5]; 30.6% in test [6].
On to `N/C(=N\OC(=O)Nc1ccc(CSc2ccc(Cl)cc2)o1)c1ccccn1`, for which the growth inhibition in test [1] is 2.9%; in test [2] it was -22.8%; in test [3], -14.1%; in test [4] it was 10.8%; in test [5], -16.9%; in test [6], -31.6%.
Take `c1ccc(C2=NOC(c3ccccc3)N2C23CC4CC(CC(C4)C2)C3)cc1` (stereo unspecified): the growth inhibition was 2.9% in test [1]; 4.4% in test [2]; -17.5% in test [3]; 24.4% in test [4]; -13% in test [5]; 36.1% in test [6].
Regarding `Cc1nc(SCC(=O)Nc2ccc(Cl)cc2)c2sc(=S)n(-c3ccccc3)c2n1`, the growth inhibition was -14.2% in test [1]; 4.6% in test [2]; -1.25% in test [3]; 2.35% in test [4]; -4.4% in test [5]; 5.4% in test [6].
On to `CC(=O)Nc1nc(C)c(CCCOc2ccc([N+](=O)[O-])cc2)c(Cl)n1`, for which the growth inhibition in test [1] is 1.65%; in test [2], 11.4%; in test [3] it was 4%; in test [4], 1.4%; in test [5], 27.1%; in test [6] it was 12.2%.
Take `Cc1ccc2ccccc2c1CSc1nc(N)nc2c1ncn2CC(C)C`: the growth inhibition in test [1] is 37%; in test [2], 23.6%; in test [3] it was 30.7%; in test [4], 25.6%; in test [5], 12.9%; in test [6], 46.5%.

These data come from PubChem BioAssay (NCI).
